Source: the supplement of paper PMC10849652
Targets with a hit are over-represented here; the source holds about 7,900 in all. About 0.6% of all pairs of compound and target were hits.

Tests used:
Assay in all cases: log2 fold change, soluble protein after heating vs DMSO (PISA); higher = thermal stabilisation; K562 cells, 10 uM, 30 min; active = over 0.2 and 3.5 SD of the protein, either way, in both replicates (recomputed)
erlotinib = compound: C#Cc1cccc(Nc2ncnc3cc(OCCOC)c(OCCOC)cc23)c1 [erlotinib]
How it was run: (§1)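 Quantification of soluble protein used TMTpro 16plex LC-MS/MS, with channel sums equalised. Samples were the supernatant after 21,000xg for 90 min of pooled aliquots from K562 cells (2×10^6 cells/mL) treated with 10 μM compound for 30 min, heated for 3 min over 48°C-58°C, and extracted in PBS with 0.5% NP-40 at 4°C. Values, from duplicates, describe thermal stability against control samples on a log2 fold-change scale.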

[1] = compound: C/C(=N\NC(=O)C1=CC(=CC=C1)S(=O)(=O)N2CCOCC2)/C3=C(C=CC(=C3)Cl)O
How it was run: as §1

[2] = compound: C1=CC(=C(C=C1Cl)C2=NC3=NC=CN=C3C(=N2)NC4=CC=NC=C4)F
How it was run: as §1

[3] = compound: C1=CC(=CC=C1C2=NC3=C(N2)C=C(C=C3)C(=O)N)OC4=CC=C(C=C4)Cl
How it was run: as §1

[4] = compound: C1=CC2=C(C=CC(=C2)/C=C\3/C(=O)NC(=NCC4=CC=CS4)S3)N=C1
How it was run: as §1

[5] = compound: C1=CC2=NC=CN=C2C=C1/C=C/3\C(=O)NC(=O)S3
How it was run: as §1

[6] = compound: C1=CC=C(C=C1)C2=NC(=C(N2)C3=CC=NC=C3)C4=CC(=C(C=C4)Cl)O
How it was run: as §1

[7] = compound: C1=CC=C2C(=C1)C3=NNC4=CC=CC(=C43)C2=O
How it was run: as §1

[8] = compound: C1CCN(C1)C(=O)NC2=CC=CC(=C2)NC3=NC=C(C(=N3)NCCC4=CN=CN4)Br
How it was run: as §1

[9] = compound: C1CN(CCC1(CC2=CC=C(C=C2)Cl)N)C3=NC=NC4=C3C=CN4
How it was run: as §1

IRAK-1-4 Inhibitor I = compound: C1COCCN1CCN2C3=CC=CC=C3N=C2NC(=O)C4=CC(=CC=C4)[N+](=O)[O-] [IRAK-1-4 Inhibitor I]
How it was run: as §1

ibrutinib = compound: C=CC(=O)N1CCC[C@@H](n2nc(-c3ccc(Oc4ccccc4)cc3)c3c(N)ncnc32)C1 [ibrutinib]
How it was run: as §1

[10] = compound: CC(=O)c1cnc2ccc(-c3cc(Cl)c(O)c(Cl)c3)nc2c1N[C@H]1CC[C@H](CN(C)C)CC1
How it was run: as §1

ralimetinib = compound: CC(C)(C)Cn1c(N)nc2ccc(-c3[nH]c(C(C)(C)C)nc3-c3ccc(F)cc3)nc21 [ralimetinib]
How it was run: as §1

[11] = compound: CC(C)(O)CC(=O)NCCn1ccc2ncnc(Nc3ccc(Oc4cccc(C(F)(F)F)c4)c(Cl)c3)c21
How it was run: as §1

[12] = compound: CC(C)C1=C2N=C(C=C(N2N=C1)NCC3=CC=CC=C3)NCCCCCCN
How it was run: as §1

[13] = compound: CC(C)C[C@@H](C=O)NC(=O)[C@H](CC(C)C)NC(=O)[C@H](CC(C)C)NC(=O)OCc1ccccc1
How it was run: as §1

pinometostat = compound: CC(C)N(C[C@H]1O[C@@H](n2cnc3c(N)ncnc32)[C@H](O)[C@@H]1O)[C@H]1C[C@@H](CCc2nc3cc(C(C)(C)C)ccc3[nH]2)C1 [pinometostat]
How it was run: as §1

[14] = compound: CC1=C(C(CC(=O)N1)C2=CC=C(C=C2)C(F)(F)F)C(=O)NC3=C(C=C4C(=C3)C=NN4)F
How it was run: as §1

[15] = compound: CC1=C(C2=C(C=C1)C(=O)C3=CC=CC=C3N2CCCN)C
How it was run: as §1

Measured: log2 fold change

POLA1 (UniProt P09884)
inactive: erlotinib 0.03 | [1] 0.038 | [2] 0.042 | [3] -0.023 | [4] -0.032 | [5] 0 | [6] -0.013 | [7] 0.021 | [8] 0.006 | [9] -0.022 | IRAK-1-4 Inhibitor I -0.034 | ibrutinib -0.06 | [10] -0.02 | ralimetinib -0.018 | [11] -0.066 | [12] -0.151 | [13] 0.005 | pinometostat -0.027 | [14] -0.044 | [15] -0.066

PRKACB isoform 2 (UniProt P22694)
inactive: erlotinib 0.013 | [1] 0.049 | [2] -0.065 | [3] 0.072 | [4] 0.007 | [5] 0.008 | [6] -0.034 | [7] -0.096 | [8] -0.095 | [9] 0.007 | IRAK-1-4 Inhibitor I -0.007 | ibrutinib -0.032 | [10] -0.067 | ralimetinib -0.035 | [11] -0.011 | [12] -0.012 | [13] 0.054 | pinometostat -0.008 | [14] -0.034 | [15] 0.044

PPID (UniProt Q08752)
Chain of UniProt Q08752 (Q08752 whole entry, looked up): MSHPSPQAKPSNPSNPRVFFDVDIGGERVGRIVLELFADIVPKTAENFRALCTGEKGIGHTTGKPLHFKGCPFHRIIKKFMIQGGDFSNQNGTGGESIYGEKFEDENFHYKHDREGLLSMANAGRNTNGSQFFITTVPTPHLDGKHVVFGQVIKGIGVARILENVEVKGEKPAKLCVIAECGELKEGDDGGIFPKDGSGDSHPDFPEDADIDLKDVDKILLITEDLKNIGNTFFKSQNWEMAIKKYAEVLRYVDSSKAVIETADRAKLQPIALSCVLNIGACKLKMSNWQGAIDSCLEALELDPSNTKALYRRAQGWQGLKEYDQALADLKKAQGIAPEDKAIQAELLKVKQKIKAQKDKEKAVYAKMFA
inactive: erlotinib 0.114 | [1] 0.111 | [2] -0.01 | [3] -0.021 | [4] 0.075 | [5] 0.007 | [6] 0.095 | [7] 0.021 | [8] -0.076 | [9] -0.118 | IRAK-1-4 Inhibitor I -0.141 | ibrutinib -0.057 | [10] -0.013 | ralimetinib 0.103 | [11] -0.152 | [12] -0.238 | [13] 0.053 | pinometostat 0.105 | [14] -0.006 | [15] 0.022

POLR3D (UniProt P05423)
Chain of UniProt P05423 (P05423 whole entry, looked up): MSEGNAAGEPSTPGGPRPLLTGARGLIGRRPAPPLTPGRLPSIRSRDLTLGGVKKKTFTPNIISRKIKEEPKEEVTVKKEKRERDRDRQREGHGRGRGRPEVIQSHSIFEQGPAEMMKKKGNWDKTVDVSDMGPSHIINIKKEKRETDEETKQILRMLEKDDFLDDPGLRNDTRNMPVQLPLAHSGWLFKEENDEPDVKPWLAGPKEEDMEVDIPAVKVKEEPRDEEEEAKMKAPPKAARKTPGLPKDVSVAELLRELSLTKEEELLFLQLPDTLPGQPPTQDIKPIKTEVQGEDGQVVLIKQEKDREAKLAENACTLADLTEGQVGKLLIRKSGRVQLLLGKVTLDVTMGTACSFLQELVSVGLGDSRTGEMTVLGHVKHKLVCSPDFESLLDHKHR
active: [1] -0.665 | [4] -0.733
inactive: erlotinib 0.068 | [2] -0.087 | [3] -0.031 | [5] -0.022 | [6] 0.076 | [7] -0.004 | [8] -0.005 | [9] 0.372 | IRAK-1-4 Inhibitor I -0.017 | ibrutinib 0.766 | [10] 0.022 | ralimetinib 0.043 | [11] -0.1 | [12] -0.158 | [13] -0.002 | pinometostat 0.109 | [14] 0.012 | [15] 0.009

PTPA (UniProt Q15257)
Chain of UniProt Q15257 (Q15257 whole entry, looked up): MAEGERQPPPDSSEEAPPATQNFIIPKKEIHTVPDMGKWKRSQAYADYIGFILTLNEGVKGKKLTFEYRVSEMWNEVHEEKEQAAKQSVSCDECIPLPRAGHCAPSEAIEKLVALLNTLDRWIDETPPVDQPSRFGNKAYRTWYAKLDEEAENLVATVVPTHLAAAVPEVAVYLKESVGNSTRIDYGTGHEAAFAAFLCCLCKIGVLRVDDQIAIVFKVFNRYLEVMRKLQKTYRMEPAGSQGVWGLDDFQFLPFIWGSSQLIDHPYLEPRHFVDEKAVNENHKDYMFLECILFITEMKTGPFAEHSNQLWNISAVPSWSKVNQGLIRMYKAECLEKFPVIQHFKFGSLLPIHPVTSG
inactive: erlotinib 0.022 | [1] 0.034 | [2] 0.069 | [3] 0.127 | [4] -0.01 | [5] 0.01 | [6] 0.022 | [7] 0.029 | [8] -0.037 | [9] -0.013 | IRAK-1-4 Inhibitor I 0.016 | ibrutinib -0.027 | [10] -0.003 | ralimetinib -0.02 | [11] -0.022 | [12] -0.01 | [13] -0.028 | pinometostat -0.044 | [14] 0.016 | [15] -0.011

PTPN23 (UniProt Q9H3S7)
inactive: erlotinib 0.092 | [1] 0.158 | [2] -0.007 | [3] -0.048 | [4] 0.041 | [5] 0.018 | [6] 0 | [7] 0.006 | [8] -0.048 | [9] -0.029 | IRAK-1-4 Inhibitor I -0.008 | ibrutinib -0.052 | [10] -0.044 | ralimetinib 0.013 | [11] -0.061 | [12] -0.095 | [13] 0.038 | pinometostat -0.009 | [14] -0.036 | [15] 0.046

PSMC5 (UniProt P62195)
Chain of UniProt P62195 (P62195 whole entry, looked up): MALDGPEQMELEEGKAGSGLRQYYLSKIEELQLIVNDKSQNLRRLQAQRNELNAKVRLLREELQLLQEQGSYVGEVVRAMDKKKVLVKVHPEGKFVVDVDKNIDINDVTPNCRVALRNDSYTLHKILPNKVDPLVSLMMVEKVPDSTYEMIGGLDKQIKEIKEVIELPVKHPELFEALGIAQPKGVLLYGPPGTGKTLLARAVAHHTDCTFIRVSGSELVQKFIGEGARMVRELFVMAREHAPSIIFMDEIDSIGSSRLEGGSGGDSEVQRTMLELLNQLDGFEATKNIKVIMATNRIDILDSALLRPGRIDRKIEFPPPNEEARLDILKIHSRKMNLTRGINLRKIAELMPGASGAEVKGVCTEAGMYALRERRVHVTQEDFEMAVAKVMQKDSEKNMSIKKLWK
active: [13] -0.273
inactive: erlotinib -0.116 | [1] -0.044 | [2] -0.029 | [3] 0.021 | [4] -0.022 | [5] -0.03 | [6] -0.007 | [7] 0.019 | [8] 0.021 | [9] -0.032 | IRAK-1-4 Inhibitor I -0.038 | ibrutinib -0.031 | [10] 0.008 | ralimetinib -0.014 | [11] 0.024 | [12] 0.009 | pinometostat 0.021 | [14] 0.037 | [15] 0.002

PSMD5 (UniProt Q16401)
Chain of UniProt Q16401 (Q16401 whole entry, looked up): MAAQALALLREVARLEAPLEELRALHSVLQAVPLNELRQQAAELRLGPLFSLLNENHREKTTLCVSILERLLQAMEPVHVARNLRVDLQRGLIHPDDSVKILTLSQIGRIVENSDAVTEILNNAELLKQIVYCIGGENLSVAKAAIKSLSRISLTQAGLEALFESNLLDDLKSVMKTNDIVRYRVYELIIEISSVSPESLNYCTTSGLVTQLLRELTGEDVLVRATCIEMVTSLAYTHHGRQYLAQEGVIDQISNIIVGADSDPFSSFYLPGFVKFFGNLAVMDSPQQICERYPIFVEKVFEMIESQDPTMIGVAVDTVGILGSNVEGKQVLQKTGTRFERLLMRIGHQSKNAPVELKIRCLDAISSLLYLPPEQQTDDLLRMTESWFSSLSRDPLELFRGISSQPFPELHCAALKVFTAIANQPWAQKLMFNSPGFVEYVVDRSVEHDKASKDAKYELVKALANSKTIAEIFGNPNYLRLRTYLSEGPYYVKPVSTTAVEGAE
inactive: erlotinib -0.015 | [1] 0.038 | [2] 0.063 | [3] -0.007 | [4] 0 | [5] 0.027 | [6] -0.001 | [7] -0.012 | [8] 0.014 | [9] -0.004 | IRAK-1-4 Inhibitor I 0.04 | ibrutinib -0.004 | [10] 0.047 | ralimetinib -0.013 | [11] -0.033 | [12] -0.106 | [13] -0.061 | pinometostat -0.003 | [14] 0 | [15] -0.042

PPIL1 (UniProt Q9Y3C6)
Chain of UniProt Q9Y3C6 (Q9Y3C6 whole entry, looked up): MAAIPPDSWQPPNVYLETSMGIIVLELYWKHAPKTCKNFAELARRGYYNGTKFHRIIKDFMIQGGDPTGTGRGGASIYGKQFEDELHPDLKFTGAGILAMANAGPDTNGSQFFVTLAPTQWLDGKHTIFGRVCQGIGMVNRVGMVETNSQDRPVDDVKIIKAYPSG
active: [10] 0.225
inactive: erlotinib 0.019 | [1] -0.009 | [2] -0.027 | [3] -0.012 | [4] 0.024 | [5] 0.061 | [6] -0.013 | [7] -0.025 | [8] -0.007 | [9] -0.027 | IRAK-1-4 Inhibitor I -0.046 | ibrutinib -0.011 | ralimetinib -0.02 | [11] -0.038 | [12] 0.08 | [13] 0.09 | pinometostat 0.082 | [14] 0.004 | [15] 0.172

PSMD9 (UniProt O00233)
Chain of UniProt O00233 (O00233 whole entry, looked up): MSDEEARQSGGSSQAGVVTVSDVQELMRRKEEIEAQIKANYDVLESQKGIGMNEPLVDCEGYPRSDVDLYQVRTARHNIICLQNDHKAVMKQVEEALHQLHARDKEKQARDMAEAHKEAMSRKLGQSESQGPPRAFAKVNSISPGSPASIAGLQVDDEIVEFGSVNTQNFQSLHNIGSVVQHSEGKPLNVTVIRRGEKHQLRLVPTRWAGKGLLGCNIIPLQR
inactive: erlotinib 0.015 | [1] 0.015 | [2] 0.022 | [3] -0.012 | [4] -0.068 | [5] 0.041 | [6] 0.006 | [7] 0.008 | [8] 0.009 | [9] 0.03 | IRAK-1-4 Inhibitor I 0.033 | ibrutinib -0.005 | [10] -0.003 | ralimetinib -0.029 | [11] 0.003 | [12] 0.069 | [13] -0.015 | pinometostat -0.039 | [14] 0.017 | [15] -0.004

POLR3K (UniProt Q9Y2Y1)
Chain of UniProt Q9Y2Y1 (Q9Y2Y1 whole entry, looked up): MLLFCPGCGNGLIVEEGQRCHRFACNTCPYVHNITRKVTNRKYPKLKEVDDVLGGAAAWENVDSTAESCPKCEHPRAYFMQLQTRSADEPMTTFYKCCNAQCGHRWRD
inactive: erlotinib -0.082 | [1] 0.005 | [2] -0.005 | [3] 0.007 | [4] -0.057 | [5] -0.038 | [7] -0.056 | [8] -0.006 | [9] 0.031 | IRAK-1-4 Inhibitor I 0.026 | ibrutinib 0.044 | [10] -0.013 | ralimetinib -0.084 | [11] -0.07 | [12] 0.124 | [13] 0.089 | pinometostat 0.043 | [14] 0.032 | [15] -0.039
active: [6] -0.235

PSMD7 (UniProt P51665)
Chain of UniProt P51665 (P51665 whole entry, looked up): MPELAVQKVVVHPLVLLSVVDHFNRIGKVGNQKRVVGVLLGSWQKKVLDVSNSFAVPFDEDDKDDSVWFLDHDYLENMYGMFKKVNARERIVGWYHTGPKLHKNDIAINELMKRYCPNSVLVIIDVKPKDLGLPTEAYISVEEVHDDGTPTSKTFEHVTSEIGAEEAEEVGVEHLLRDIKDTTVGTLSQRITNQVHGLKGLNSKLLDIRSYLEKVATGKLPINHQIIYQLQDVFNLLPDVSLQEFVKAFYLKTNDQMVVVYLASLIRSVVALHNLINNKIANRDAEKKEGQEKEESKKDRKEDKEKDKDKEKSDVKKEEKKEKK
active: [13] -0.216
inactive: erlotinib -0.074 | [1] -0.1 | [2] -0.045 | [3] -0.023 | [4] -0.015 | [5] -0.072 | [6] 0.02 | [7] -0.009 | [8] 0.044 | [9] -0.01 | IRAK-1-4 Inhibitor I 0.055 | ibrutinib -0.006 | [10] 0.028 | ralimetinib 0.01 | [11] 0.057 | [12] 0.019 | pinometostat 0.066 | [14] 0.034 | [15] -0.029

PGGT1B (UniProt P53609)
Chain of UniProt P53609 (P53609 whole entry, looked up): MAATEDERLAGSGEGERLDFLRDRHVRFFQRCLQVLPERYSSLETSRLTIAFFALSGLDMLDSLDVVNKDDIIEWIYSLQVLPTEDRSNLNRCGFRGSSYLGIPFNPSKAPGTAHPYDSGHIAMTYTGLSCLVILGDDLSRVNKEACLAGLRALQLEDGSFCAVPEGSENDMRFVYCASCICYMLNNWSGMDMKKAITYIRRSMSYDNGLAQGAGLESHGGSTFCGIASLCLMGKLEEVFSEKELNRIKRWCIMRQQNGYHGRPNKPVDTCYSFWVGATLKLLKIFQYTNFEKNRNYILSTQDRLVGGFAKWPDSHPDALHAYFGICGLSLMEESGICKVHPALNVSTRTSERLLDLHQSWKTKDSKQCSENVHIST
inactive: erlotinib 0.024 | [1] 0.036 | [2] 0.114 | [3] 0.006 | [4] 0.049 | [5] -0.002 | [6] 0.021 | [7] -0.036 | [8] 0.054 | [9] 0.027 | IRAK-1-4 Inhibitor I 0.003 | ibrutinib -0.004 | [10] -0.062 | ralimetinib -0.055 | [11] 0.026 | [12] -0.019 | [13] 0.026 | pinometostat -0.03 | [14] 0.027 | [15] -0.028

PHKG2 (UniProt P15735)
Chain of UniProt P15735 (P15735 whole entry, looked up): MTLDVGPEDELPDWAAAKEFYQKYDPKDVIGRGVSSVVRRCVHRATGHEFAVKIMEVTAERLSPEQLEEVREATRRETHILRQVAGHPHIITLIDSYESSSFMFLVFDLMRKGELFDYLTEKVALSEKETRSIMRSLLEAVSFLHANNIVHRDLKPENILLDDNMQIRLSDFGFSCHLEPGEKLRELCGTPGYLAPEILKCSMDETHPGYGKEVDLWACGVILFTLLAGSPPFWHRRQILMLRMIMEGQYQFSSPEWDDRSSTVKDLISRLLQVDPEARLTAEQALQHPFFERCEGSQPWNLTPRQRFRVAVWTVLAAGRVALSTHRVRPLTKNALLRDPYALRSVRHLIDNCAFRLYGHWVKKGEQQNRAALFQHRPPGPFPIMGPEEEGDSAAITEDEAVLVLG
inactive: erlotinib -0.067 | [1] -0.078 | [2] 0.021 | [3] -0.003 | [4] -0.055 | [5] -0.113 | [6] 0.034 | [7] 0.076 | [8] -0.159 | [9] 0.029 | IRAK-1-4 Inhibitor I -0.034 | ibrutinib -0.008 | ralimetinib 0.031 | [11] -0.121 | [12] -0.041 | [13] 0.017 | pinometostat 0.054 | [14] -0.041 | [15] 0.115
active: [10] 0.39

PEF1 (UniProt Q9UBV8)
Chain of UniProt Q9UBV8 (Q9UBV8 whole entry, looked up): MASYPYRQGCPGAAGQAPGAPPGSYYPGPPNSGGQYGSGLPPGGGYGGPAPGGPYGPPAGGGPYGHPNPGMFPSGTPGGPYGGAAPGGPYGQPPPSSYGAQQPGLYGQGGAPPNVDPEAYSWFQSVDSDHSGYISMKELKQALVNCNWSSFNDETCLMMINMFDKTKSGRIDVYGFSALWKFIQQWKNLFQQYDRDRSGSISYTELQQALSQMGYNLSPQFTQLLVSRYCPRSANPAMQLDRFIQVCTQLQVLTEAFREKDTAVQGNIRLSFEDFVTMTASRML
inactive: erlotinib -0.053 | [1] 0.108 | [2] 0.079 | [3] -0.029 | [4] 0.134 | [5] -0.064 | [6] 0.109 | [7] 0.035 | [8] -0.008 | [9] -0.069 | IRAK-1-4 Inhibitor I 0.003 | ibrutinib -0.002 | [10] -0.03 | ralimetinib -0.057 | [11] -0.092 | [12] -0.094 | [13] -0.085 | pinometostat -0.041 | [14] -0.014 | [15] 0.085

PRIM2 (UniProt P49643)
Chain of UniProt P49643 (P49643 whole entry, looked up): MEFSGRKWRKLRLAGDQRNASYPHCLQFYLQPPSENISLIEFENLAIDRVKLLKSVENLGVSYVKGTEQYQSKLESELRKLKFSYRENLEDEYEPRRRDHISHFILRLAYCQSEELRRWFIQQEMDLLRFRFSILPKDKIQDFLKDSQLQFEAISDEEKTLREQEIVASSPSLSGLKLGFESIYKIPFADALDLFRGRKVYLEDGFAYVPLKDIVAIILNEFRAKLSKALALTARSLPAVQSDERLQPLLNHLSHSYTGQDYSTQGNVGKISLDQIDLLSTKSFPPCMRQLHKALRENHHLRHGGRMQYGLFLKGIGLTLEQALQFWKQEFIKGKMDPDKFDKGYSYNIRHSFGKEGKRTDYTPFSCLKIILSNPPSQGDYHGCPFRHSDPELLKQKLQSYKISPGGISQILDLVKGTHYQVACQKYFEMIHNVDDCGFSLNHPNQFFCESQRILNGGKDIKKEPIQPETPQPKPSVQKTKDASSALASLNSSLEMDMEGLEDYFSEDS
inactive: erlotinib 0.004 | [1] 0.038 | [2] 0.018 | [3] 0.015 | [4] 0.061 | [5] 0.009 | [6] 0.035 | [7] 0.035 | [8] -0.023 | [9] -0.071 | IRAK-1-4 Inhibitor I -0.043 | ibrutinib -0.04 | [10] -0.065 | ralimetinib -0.058 | [11] -0.265 | [12] -0.213 | [13] 0.074 | pinometostat 0.005 | [14] 0 | [15] 0.059
